# From PubChem BioAssay (Tox21)
# Records with an inconclusive call do not appear. Entries that show only a call come without a potency. A number with no mark means an inactive call. Activity calls are given as the source filed them. The call rests on the fitted dose curve; in most records, active means well fitted activation curve with a large enough effect in the repeat runs; inconclusive means weak or mixed curves; inactive means flat fitted curve, though single readings scatter.
# Assay: Caspase-3/7 induction in HepG2 cells by small molecules, qHTS assay (AID 1346978); further: nearly all actives have a fitted effect of over 15% in size
# Conditions: HepG2 caspase-3/7 activation, Caspase-Glo luminescence, 17 h; series mostly up to 92.4 µM
# Excerpt: National Center for Advancing Translational Sciences [NCATS] NIH Chemical Genomics Center [NCGC] U.S. Environmental Protection Agency [EPA] National Institutes of Environmental Health Sciences [NIEHS] National Toxicology Program [NTP] Assay overview: Apoptosis is a process of programmed cell death and plays a central role in the development of multicellular organisms. It is a highly regulated process and induces cell death by activating caspases, which are the members of cysteine aspartic acid-specific protease (caspase) family. Caspases involved in apoptosis are classified by their mechanism of action as initiator caspases (caspase-2, -8, -9 and -10) and executioner caspases (caspase-3, -6, and -7). Inhibition of apoptosis results in number of cancers, autoimmune diseases, inflammatory diseases and viral infection. To identify small molecule compounds that induce apoptosis, a homogeneous, luminescent Caspase-Glo 3/7 assay was used. Wild type HepG2 cells were used to screen Tox21 libraries for identifying caspase-3/7 activity inducers.
# Assay Protocol Summary: HepG2 cells were dispensed at 2,000 per well in 5uL of culture medium into white solid bottom 1536-well plates (Corning Life Sciences, Corning, NY) using a Multidrop Combi (Thermo Scientific, Waltham, MA) dispenser. The assay plates were incubated at 37 C and 5% CO2 for 5hr, and then 23nL of compounds dissolved in DMSO and positive control were transferred using a Pintool station (Wako, San Diego, CA). The assay plates were incubated at 37C and 5% CO2 for 17hr. For caspase-3/7 activity read, 4uL of Caspase-Glo 3/7 reagent (Promega Corporation, Madison, WI) was added to each well of the assay plates using Flying Reagent Dispenser (FRD, Aurora Discovery, San Diego, CA) and incubated the assay plates at room temperature for 30min. The luminescence signal was quantified using a ViewLux plate reader (Perkin Elmer, Shelton, CT).
# Potency means the concentration at half of the fitted maximal effect.
Compound,Potency,caspase activation
O=[N+]([O-])c1cccc(C(F)(F)F)c1,inactive,
CCC(=O)C(=O)CC,inactive,
Cc1c(C)c([N+](=O)[O-])c(C(C)(C)C)c([N+](=O)[O-])c1C,inactive,
OC[C@@H](O)[C@@H](O)CO,inactive,
Cc1cc(C)c(/C=C2\C(=O)Nc3ccccc32)[nH]1,inactive,
O=C(O)O,,0.0124% [at 8.39 µM]
CC1=CCC(=C(C)C)CC1,inactive,
ClCCl,inactive,
O=C(O)Cc1ccc2c(c1)C(=O)c1ccccc1CO2,inactive,
C=C(C)C(=O)OCCCCCCCCCC,inactive,
C=Cc1cccc(C)c1,inactive,
OC1CCC(C2CCCCC2)CC1 (stereo not given),inactive,
Cc1cc(C(C#N)c2ccc(Cl)cc2)c(Cl)cc1NC(=O)c1cc(I)cc(I)c1O (stereo not given),inactive,
O=[N+]([O-])c1ccc(F)c(Cl)c1,inactive,
CCC(COC(=O)CCS)(COC(=O)CCS)COC(=O)CCS,inactive,
CCN(CCN)c1cccc(C)c1,inactive,
Nc1cc(Cl)c(O)c(Cl)c1,inactive,
CCCCCC(C)OC(=O)COc1ccc(Cl)c2cccnc12 (stereo not given),inactive,
CC[N+](CC)(CC)CCOC(=O)C(C1CCCC1)C1CCCC1,inactive,
CCOC(=O)Cn1cccc1-c1nc(-c2ccc(OC)cc2)c(-c2ccc(OC)cc2)s1,inactive,

Compound,Potency,caspase activation
CCCNCCC,inactive,
Cc1c(C)c2c(c(C)c1OC(=O)c1cccnc1)CC[C@@](C)(CCC[C@H](C)CCC[C@H](C)CCCC(C)C)O2,inactive,
O=C(O)c1cc(N=Nc2ccc([N+](=O)[O-])cc2)ccc1O,inactive,
CCCCOC(=O)CC,inactive,
c1ccc(C(O[C@@H]2CCCN(CCc3ccc4c(c3)OCO4)C2)c2ccccc2)cc1,inactive,
CCN(CC)C(=O)c1cc(S(=O)(=O)Cc2ccccc2)c(N2CCC(c3ccccc3)CC2)cc1N(CC)CCN(C)C,19.1 µM (active),
C1CCC(SSC2CCCCC2)CC1,inactive,
CCCCCCCCCCCC(=O)OCC(C)OC(=O)CCCCC(=O)O (stereo not given),inactive,
COC(=O)c1ccccc1C,inactive,
Cc1ccc(N/N=c2\c(=O)cc/c(=N\Nc3ccc(S(=O)(=O)O)cc3)c2=O)c(C)c1,inactive,
CCCCCCC1CCCC(=O)O1 (stereo not given),inactive,
S=C([S-])NCCNC(=S)[S-].S=C([S-])NCCNC(=S)[S-].[Mn+2].[Zn+2],inactive,
CCOc1ccc2ccccc2c1C(=O)N[C@@H]1C(=O)N2[C@@H]1SC(C)(C)[C@@H]2C(=O)O,inactive,
O=C(Oc1ccccc1)Oc1ccccc1,inactive,
O=C(O)c1cc(-c2ccc(F)cc2F)ccc1O,inactive,
Nc1nc2c(ncn2COCCO)c(=O)[nH]1,inactive,
CCCCCc1ccc(Cl)cc1,inactive,
O=C(O)c1cccc(C(F)(F)F)c1,inactive,
O=c1oc2cc(O)ccc2c2oc3cc(O)ccc3c12,inactive,
O=C(O)[C@H](O)[C@@H](O)[C@H](O[C@@H]1O[C@H](CO)[C@H](O)[C@H](O)[C@H]1O)[C@H](O)CO,inactive,
